This is a sample that favours compounds with a hit; in the whole collection about 12% have one here.
PLK1 PBD inh: qHTS for Inhibitors of PLK1-PDB (polo-like kinase 1 - polo-box domain): Primary Screen; 2.8% of 360,000 active; Plk1 PBD binding of FITC phosphopeptide, fluorescence polarization; Potency, µM, for inactives: max response, negative = inhibition, actives largely listed as inhibitors; AID 720504, 2013; Serine/threonine-protein kinase PLK1 (Homo sapiens), P53350; note: series mostly up to about 57 µM; % is set by controls: 0 for no effect and ±100 for the full control effect; nearly all actives have a fitted effect of over 65% in size
Sfp PPTase inh: qHTS Assay for Inhibitors of Bacillus subtilis Sfp phosphopantetheinyl transferase (PPTase); 4'-phosphopantetheinyl transferase ffp (Bacillus subtilis), Q9F4F7; Biochemical Sfp PPTase activity, qHTS; Potency, µM, without a hit: largest response in the series, negative = inhibition, usual class: inhibitors; 3.5% of 310,000 active; AID 1490, 2009;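 note: the enzyme is Sfp with the accession as filed and its product quenches rhodamine fluorescence; 0% = enzyme reaction without inhibitor and -100% = no enzyme wells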
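Sfp 15 nM + cpd, 15 min RT; start w/ rhodamine-CoA 5 uM, BHQ-2-YbbR 12.5 uM (final); 50 mM Hepes pH 7.6, 10 mM MgCl2, 0.01% NP-40, 0.01% BSA; read 525/598 nm at 0 and 30 min.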
JMJD2A Tudor inh: qHTS Assay for Inhibitors of JMJD2A-Tudor Domain; Lysine-specific demethylase 4A (Homo sapiens), O75164; AlphaScreen JMJD2A-Tudor / H3K4me3 peptide binding; Potency, µM (titrated, usually from 114 µM), for the others: top-dose activity change, negative = inhibition, most hits filed as inhibitors; 4.4% of 390,000 active; AID 504339, 2011; note: % is set by controls: 0 for no effect and ±100 for the full control effect; nearly all actives have a fitted effect of over 50% in size
Target sequence (O75164 whole entry, looked up, the tested form may be a part): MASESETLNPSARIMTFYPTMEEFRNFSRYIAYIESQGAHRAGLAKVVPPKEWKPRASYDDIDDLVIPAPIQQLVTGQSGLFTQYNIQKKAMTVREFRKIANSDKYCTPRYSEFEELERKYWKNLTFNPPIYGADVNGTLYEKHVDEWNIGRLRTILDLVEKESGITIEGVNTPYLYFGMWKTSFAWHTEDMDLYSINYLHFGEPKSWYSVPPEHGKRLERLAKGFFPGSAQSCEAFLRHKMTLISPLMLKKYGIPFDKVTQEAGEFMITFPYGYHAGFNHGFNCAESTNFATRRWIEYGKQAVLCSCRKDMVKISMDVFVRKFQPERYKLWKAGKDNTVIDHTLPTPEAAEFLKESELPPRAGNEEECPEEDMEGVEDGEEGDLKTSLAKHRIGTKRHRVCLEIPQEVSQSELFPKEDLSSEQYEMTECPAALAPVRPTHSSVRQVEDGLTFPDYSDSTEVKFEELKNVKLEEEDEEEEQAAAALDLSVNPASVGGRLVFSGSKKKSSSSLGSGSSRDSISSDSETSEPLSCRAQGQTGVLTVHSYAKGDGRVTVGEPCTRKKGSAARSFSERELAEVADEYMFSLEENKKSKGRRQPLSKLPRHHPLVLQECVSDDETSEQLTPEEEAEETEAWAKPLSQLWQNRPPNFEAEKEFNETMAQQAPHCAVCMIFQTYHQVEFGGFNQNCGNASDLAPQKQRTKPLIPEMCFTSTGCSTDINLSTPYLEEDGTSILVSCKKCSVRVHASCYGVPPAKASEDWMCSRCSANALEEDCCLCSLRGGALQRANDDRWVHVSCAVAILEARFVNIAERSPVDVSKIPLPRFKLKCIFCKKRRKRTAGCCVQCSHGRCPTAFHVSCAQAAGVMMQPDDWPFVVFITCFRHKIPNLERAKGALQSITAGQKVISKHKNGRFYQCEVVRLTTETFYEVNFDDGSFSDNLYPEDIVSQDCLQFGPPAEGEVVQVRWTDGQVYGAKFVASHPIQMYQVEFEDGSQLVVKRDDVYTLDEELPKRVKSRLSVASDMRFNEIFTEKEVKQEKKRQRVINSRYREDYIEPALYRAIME
G9a inh: qHTS Assay for Inhibitors of Histone Lysine Methyltransferase G9a; 8.8% of 350,000 active; Histone-lysine N-methyltransferase EHMT2 (Homo sapiens), Q96KQ7; G9a H3K9 monomethylation, AlphaScreen, 2 h; Potency, µM (titrated, usually from 102 µM), inactives show at the top dose activity, negative = inhibition, actives largely listed as inhibitors; note: % is set by controls: 0 for no effect and ±100 for the full control effect; nearly all actives have a fitted effect of over 75% in size
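Step 1: enzyme (final 20 nM) with compound, 15 min RT. Step 2: substrate peptide 500 nM and SAM 20 uM, 2 h RT. Step 3: anti-H3K9me1 antibody and AlphaScreen beads, 10 min, then plate read.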
HP1b binding inh: HTS for Inhibitors of HP1-beta Chromodomain Interactions with Methylated Histone Tails. Chromobox protein homolog 1 (Homo sapiens), P83916. AlphaScreen HP1-beta / biotin-H3K9me3 peptide binding. Potency, µM (series often up to 114 µM), for inactives: at the top dose activity change, negative = inhibition, actives largely listed as inhibitors. 0.56% of 390,000 active; note: nearly all actives have a fitted effect of over 70% in size
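AlphaScreen: HP1-beta (50 nM) preformed 30 min with biotin-H3(1-18)K9me3 peptide (50 nM) in PBS pH 7.4, 0.01% Tween-20. Compound added for 30 min at RT, then streptavidin donor/nickel chelate acceptor beads (10 ug/mL) for 30 min.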
BAZ2B inh: qHTS Assay for Inhibitors of BAZ2B; 4.4% of 360,000 active; Potency, µM (series often up to 114 µM), without a hit: at the highest dose activity change, negative = inhibition, hits mostly inhibitors; AlphaScreen BAZ2B-H3K14Ac peptide displacement; Bromodomain adjacent to zinc finger domain protein 2B (Homo sapiens), Q9UIF8; AID 504333, 2011; note: % is set by controls: 0 for no effect and ±100 for the full control effect; nearly all actives have a fitted effect of over 60% in size
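Complex of BAZ2B and biotin-H3K14Ac (50 nM apiece) forms over 30 min at RT, then faces library compounds up to 110 uM for another 30 min; AlphaScreen beads added, 20 min dark incubation, luminescence read.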
Active calls of the source: *; ! = not active in a repeat; [ ] = another dose, or the depositor's remark. Calls come from the whole dose curve; as a rule, active = well fitted curve in the direction sought with a large enough effect; inconclusive = small, poorly fitted or top-dose-only effect, or another doubt; inactive = no such curve, though single readings can be large; an effect the other way counts as inactive or inconclusive. Potency is the fitted concentration of half-maximal effect.

COc1ccc(CCNCC(O)COc2cccc(Br)c2)cc1 (stereo not given) was read as PLK1 PBD inh -4%, Sfp PPTase inh -26%, JMJD2A Tudor inh -14%, G9a inh -7%, HP1b binding inh 35% and BAZ2B inh -5%.
Screening Oc1ccc(Nc2nc(-c3ccc(Cl)cc3)cs2)cc1 returned Sfp PPTase inh -20%.
`Cn1cnc2cc(NCc3ccc(Cl)cc3)ccc21` gave PLK1 PBD inh -11%, Sfp PPTase inh 5%, JMJD2A Tudor inh inconclusive, G9a inh 45µM*, HP1b binding inh -19% and BAZ2B inh inconclusive.
Screening COc1cccc(CNS(=O)(=O)c2c(C(=O)N3CCCCC3)c(C)n(C)c2C)c1 returned PLK1 PBD inh -8%, Sfp PPTase inh 9%, JMJD2A Tudor inh -15%, G9a inh 7%, HP1b binding inh 63% and BAZ2B inh -17%[57.1 µM].
For COCC(C)OC(=O)/C(C#N)=C\c1coc2ccc(C)cc2c1=O (stereo not given) the results were PLK1 PBD inh 11µM*, Sfp PPTase inh -17%, JMJD2A Tudor inh -7%, G9a inh inconclusive, HP1b binding inh 33% and BAZ2B inh 9%.
COc1cc(/C(C)=N/NC(=S)NC(C)C)cc(OC)c1OC was read as PLK1 PBD inh inconclusive, Sfp PPTase inh 5%, JMJD2A Tudor inh -28%, G9a inh 1%[59 µM], HP1b binding inh -24% and BAZ2B inh -5%.
For COc1cc(NC(=S)Nc2ccc(N(C)C(C)=O)cc2)cc(OC)c1 the results were PLK1 PBD inh -23%, Sfp PPTase inh 3%, JMJD2A Tudor inh -15%, G9a inh inconclusive, HP1b binding inh 1% and BAZ2B inh -21%.
`CCN(CC)Cc1c(O)ccc2c1O/C(=C\C=C\c1ccccc1)C2=O` gave PLK1 PBD inh 0%, Sfp PPTase inh 4%, JMJD2A Tudor inh -1%[11.4 µM], G9a inh inconclusive, HP1b binding inh 53% and BAZ2B inh -26%.
For COc1ccc(C2c3c(n(C)c4ccccc34)C(=O)N2CC(=O)Nc2ccccc2Cl)cc1 (stereo not given) the results were JMJD2A Tudor inh -32%, G9a inh -33%[59 µM], HP1b binding inh 19% and BAZ2B inh -10%.
Screening CCOc1ccc(-c2nc(SCC(=O)c3ccccc3)n[nH]2)cc1 returned JMJD2A Tudor inh 25µM*, G9a inh 14µM*, HP1b binding inh 20% and BAZ2B inh -15%.
Screening Cc1cc(C)n2c(SCC(=O)Nc3ccc(F)cc3F)nnc2n1 returned PLK1 PBD inh inconclusive, Sfp PPTase inh 1%, JMJD2A Tudor inh 89µM*, G9a inh inconclusive, HP1b binding inh -5% and BAZ2B inh -13%.
For COc1ccc([N+](=O)[O-])cc1C(=O)NCCOc1ccc(Cl)cc1 the results were PLK1 PBD inh -5%, Sfp PPTase inh 1%, JMJD2A Tudor inh -15%, G9a inh -49%, HP1b binding inh 38% and BAZ2B inh -22%.
Screening Cc1cccc(C(=O)Oc2c(Br)cc(Br)cc2/C=N/NC(=O)c2ccncc2)c1 returned PLK1 PBD inh 30µM*, Sfp PPTase inh 10%, JMJD2A Tudor inh -21%[57.1 µM], G9a inh 23%, HP1b binding inh -6% and BAZ2B inh -9%.
For CN(C)c1ccc(/C=C(\NC(=O)c2ccccc2)C(=O)NCCCn2ccnc2)cc1 the results were PLK1 PBD inh -10%, Sfp PPTase inh 4%, JMJD2A Tudor inh 50µM*, G9a inh 50µM*, HP1b binding inh -26% and BAZ2B inh 28µM*.
For COc1cc(/C=C/c2nc3cc(Cl)ccc3c(=O)n2-c2cccc(C(F)(F)F)c2)cc(OC)c1OC the results were JMJD2A Tudor inh -12%, G9a inh 4%[59 µM], HP1b binding inh 27% and BAZ2B inh 1%.
For CC1CN(c2oc(-c3cccs3)nc2C#N)CC(C)O1 (stereo not given) the results were PLK1 PBD inh -9%, Sfp PPTase inh 0%, JMJD2A Tudor inh -26%, G9a inh -5%[59 µM], HP1b binding inh 9% and BAZ2B inh 0%.
For O=C1/C(=C/c2cccs2)CCC/C1=C\c1cccs1 the results were PLK1 PBD inh 0%, Sfp PPTase inh -8%, JMJD2A Tudor inh inconclusive, G9a inh 14%, HP1b binding inh inconclusive and BAZ2B inh 5.6µM*.
O=[N+]([O-])c1ccccc1N=NNc1ccccc1 was read as PLK1 PBD inh -8%, JMJD2A Tudor inh 20µM* and HP1b binding inh inconclusive.
Screening CCCCc1nc2c(c3c1C[C@H](C)OC3)CN(C(=O)NCCc1c[nH]c3ccccc13)CC2 returned Sfp PPTase inh 3%.
COc1ccc(NC(C)c2ccccc2)cc1 (stereo not given) was read as PLK1 PBD inh -6%, Sfp PPTase inh 4%, JMJD2A Tudor inh 50µM*, G9a inh 13µM*, HP1b binding inh inconclusive and BAZ2B inh 40µM*.
`Cc1csc(CNc2ncnc3ccc(-c4ccc5c(c4)OCO5)cc23)c1` gave JMJD2A Tudor inh -14%, G9a inh 4%[12.7 µM], HP1b binding inh 77% and BAZ2B inh 3%.
Screening COc1ccc(C2c3c(nc(C)[nH]c3=O)Oc3ccc4ccccc4c32)cc1OC (stereo not given) returned JMJD2A Tudor inh -12%.
`COc1cc(NC(=S)N2CCCC(CO)C2)cc(OC)c1` (stereo not given) gave PLK1 PBD inh 21µM*, Sfp PPTase inh inconclusive, JMJD2A Tudor inh 7%, G9a inh inconclusive, HP1b binding inh 13% and BAZ2B inh -15%.
C=C(CC)C(=O)c1ccc(OCC(=O)O)c(Cl)c1Cl was read as PLK1 PBD inh inconclusive, Sfp PPTase inh 20µM*!, JMJD2A Tudor inh -29%, G9a inh 71µM*, HP1b binding inh 18% and BAZ2B inh -30%.
Screening C=CCN1C(c2ccc(OCC)cc2)=CS/C1=C(\C#N)c1nnc2n1CCCCC2 returned PLK1 PBD inh -6%, Sfp PPTase inh inconclusive, JMJD2A Tudor inh inconclusive, G9a inh 3.5µM*, HP1b binding inh -5% and BAZ2B inh inconclusive.
For O=C(CSc1ncn(-c2ccccc2)n1)Nc1nc(-c2ccccc2)cs1 the results were PLK1 PBD inh -6%, Sfp PPTase inh -17%, JMJD2A Tudor inh -7%, G9a inh -3%[59 µM], HP1b binding inh 32% and BAZ2B inh -4%.
`Cc1ccc(CC2C(=O)N(c3ccccc3)C(=O)C2C)cc1` (stereo not given) gave PLK1 PBD inh -1%, Sfp PPTase inh 18%, JMJD2A Tudor inh 6%, G9a inh 43%, HP1b binding inh 76% and BAZ2B inh -6%.

Screening data deposited in PubChem by National Center for Advancing Translational Sciences (NCATS).
